These results are taken from article PMC11006913.

In the first assay the target is ALX4 (Homo sapiens, UniProt Q9H161 200-286). Nature of the assay: PBM; 200 nM protein, PBS. Particulars: dsDNA, one strand shown.
ALX4 (Homo sapiens, UniProt Q9H161 200-286), sequence (Q9H161 200-286): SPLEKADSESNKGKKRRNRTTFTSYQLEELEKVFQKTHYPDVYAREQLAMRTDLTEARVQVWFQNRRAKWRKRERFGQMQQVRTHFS
As to CTGTCCAC, the binding signal is 7.93 upbm affinity estimate (log intensity, higher = more binding, comparable within an allelic series).

As to AATTTTGA, the binding signal was 11.1 upbm affinity estimate (log intensity, higher = more binding, comparable within an allelic series).

Consider CATGGGGG, for which the binding signal is 7.84 upbm affinity estimate (log intensity, higher = more binding, comparable within an allelic series).

For the sequence CCCGGAAG, the binding signal was 7.9 upbm affinity estimate (log intensity, higher = more binding, comparable within an allelic series).

Take CCGTAGCC: the binding signal is 8.11 upbm affinity estimate (log intensity, higher = more binding, comparable within an allelic series).

Take GACGCGGC: the binding signal is 8.04 upbm affinity estimate (log intensity, higher = more binding, comparable within an allelic series).

Take ACCTCCTC: the binding signal was 8.28 upbm affinity estimate (log intensity, higher = more binding, comparable within an allelic series).

Turning to CTCCCTTC, the binding signal is 7.88 upbm affinity estimate (log intensity, higher = more binding, comparable within an allelic series).

Take AGCCGTGC: the binding signal is 7.92 upbm affinity estimate (log intensity, higher = more binding, comparable within an allelic series).

For CTCCGGCC, the binding signal is 8.03 upbm affinity estimate (log intensity, higher = more binding, comparable within an allelic series).

Turning to CCCTTCCA, the binding signal was 8.25 upbm affinity estimate (log intensity, higher = more binding, comparable within an allelic series).

As for GGAAGCCA, the binding signal is 8.23 upbm affinity estimate (log intensity, higher = more binding, comparable within an allelic series).

As to CAGTCGCC, the binding signal was 8.23 upbm affinity estimate (log intensity, higher = more binding, comparable within an allelic series).

As to GGTTATCA, the binding signal was 9.51 upbm affinity estimate (log intensity, higher = more binding, comparable within an allelic series).

GCAGACCC: the binding signal is 7.9 upbm affinity estimate (log intensity, higher = more binding, comparable within an allelic series).

Regarding CGGCGGGC, the binding signal was 8.42 upbm affinity estimate (log intensity, higher = more binding, comparable within an allelic series).

As for ATTTTCTC, the binding signal was 10.1 upbm affinity estimate (log intensity, higher = more binding, comparable within an allelic series).

For ATCAATCA, the binding signal is 11.7 upbm affinity estimate (log intensity, higher = more binding, comparable within an allelic series).

With AAGCCGGC, the binding signal was 7.99 upbm affinity estimate (log intensity, higher = more binding, comparable within an allelic series).

In the case of AACTTACA, the binding signal is 9.85 upbm affinity estimate (log intensity, higher = more binding, comparable within an allelic series).

For the sequence AGAGAGCG, the binding signal was 8.15 upbm affinity estimate (log intensity, higher = more binding, comparable within an allelic series).

Turning to GGTGGCCA, the binding signal was 8.06 upbm affinity estimate (log intensity, higher = more binding, comparable within an allelic series).

Consider CCGTCCCC, for which the binding signal is 8.07 upbm affinity estimate (log intensity, higher = more binding, comparable within an allelic series).

With CGTGCTCC, the binding signal was 8.3 upbm affinity estimate (log intensity, higher = more binding, comparable within an allelic series).

On to CTCGGGTC, for which the binding signal was 8.18 upbm affinity estimate (log intensity, higher = more binding, comparable within an allelic series).

Turning to AGAGCCTC, the binding signal was 7.96 upbm affinity estimate (log intensity, higher = more binding, comparable within an allelic series).

Regarding ATGATAAA, the binding signal is 10.4 upbm affinity estimate (log intensity, higher = more binding, comparable within an allelic series).

For AGCAGCTC, the binding signal was 8.01 upbm affinity estimate (log intensity, higher = more binding, comparable within an allelic series).

As to TAAATTTA, the binding signal is 12.2 upbm affinity estimate (log intensity, higher = more binding, comparable within an allelic series).

Take ATTAACCA: the binding signal was 12.4 upbm affinity estimate (log intensity, higher = more binding, comparable within an allelic series).

As for CCCTCACG, the binding signal was 8.1 upbm affinity estimate (log intensity, higher = more binding, comparable within an allelic series).

ACTTACCG: the binding signal is 9.9 upbm affinity estimate (log intensity, higher = more binding, comparable within an allelic series).

As for GCTCAAGC, the binding signal was 8.08 upbm affinity estimate (log intensity, higher = more binding, comparable within an allelic series).

On to GTAAAATA, for which the binding signal is 10.2 upbm affinity estimate (log intensity, higher = more binding, comparable within an allelic series).

As for TCGGCCGA, the binding signal was 7.94 upbm affinity estimate (log intensity, higher = more binding, comparable within an allelic series).

ATTACGAA: the binding signal is 11.4 upbm affinity estimate (log intensity, higher = more binding, comparable within an allelic series).

As to CCTAGAGA, the binding signal was 8.06 upbm affinity estimate (log intensity, higher = more binding, comparable within an allelic series).

On to ATTGGTGA, for which the binding signal was 10.4 upbm affinity estimate (log intensity, higher = more binding, comparable within an allelic series).

On to CCTAGGAC, for which the binding signal was 7.82 upbm affinity estimate (log intensity, higher = more binding, comparable within an allelic series).

Take CCATCGGA: the binding signal is 8.15 upbm affinity estimate (log intensity, higher = more binding, comparable within an allelic series).

In a further assay the target is ALX4 (Homo sapiens, UniProt Q9H161 200-286, Q225E). Put plainly: PBM; 200 nM protein, PBS. The note with it: dsDNA, one strand shown.
ALX4 (Homo sapiens, UniProt Q9H161 200-286, Q225E), sequence (Q9H161 200-286 Q225E): as the sequence (Q9H161 200-286) above, with Q26E counted along it
Turning to CTGTCCAC, the binding signal was 8.3 upbm affinity estimate (log intensity, higher = more binding, comparable within an allelic series).

Regarding AATTTTGA, the binding signal is 10.2 upbm affinity estimate (log intensity, higher = more binding, comparable within an allelic series).

On to CATGGGGG, for which the binding signal is 7.96 upbm affinity estimate (log intensity, higher = more binding, comparable within an allelic series).

On to CCCGGAAG, for which the binding signal was 8.04 upbm affinity estimate (log intensity, higher = more binding, comparable within an allelic series).

With CCGTAGCC, the binding signal was 8.21 upbm affinity estimate (log intensity, higher = more binding, comparable within an allelic series).

For GACGCGGC, the binding signal was 8.07 upbm affinity estimate (log intensity, higher = more binding, comparable within an allelic series).

Take ACCTCCTC: the binding signal is 8.12 upbm affinity estimate (log intensity, higher = more binding, comparable within an allelic series).

Take CTCCCTTC: the binding signal is 8.19 upbm affinity estimate (log intensity, higher = more binding, comparable within an allelic series).

Take AGCCGTGC: the binding signal was 8.07 upbm affinity estimate (log intensity, higher = more binding, comparable within an allelic series).

Turning to CTCCGGCC, the binding signal is 8.06 upbm affinity estimate (log intensity, higher = more binding, comparable within an allelic series).

For the sequence CCCTTCCA, the binding signal is 8.35 upbm affinity estimate (log intensity, higher = more binding, comparable within an allelic series).

In the case of GGAAGCCA, the binding signal was 8.17 upbm affinity estimate (log intensity, higher = more binding, comparable within an allelic series).

Turning to CAGTCGCC, the binding signal is 8.19 upbm affinity estimate (log intensity, higher = more binding, comparable within an allelic series).

As for GGTTATCA, the binding signal was 9.1 upbm affinity estimate (log intensity, higher = more binding, comparable within an allelic series).

For the sequence GCAGACCC, the binding signal is 8.2 upbm affinity estimate (log intensity, higher = more binding, comparable within an allelic series).

Regarding CGGCGGGC, the binding signal was 8.3 upbm affinity estimate (log intensity, higher = more binding, comparable within an allelic series).

Consider ATTTTCTC, for which the binding signal was 9.45 upbm affinity estimate (log intensity, higher = more binding, comparable within an allelic series).

ATCAATCA: the binding signal was 10.5 upbm affinity estimate (log intensity, higher = more binding, comparable within an allelic series).

Take AAGCCGGC: the binding signal was 8.26 upbm affinity estimate (log intensity, higher = more binding, comparable within an allelic series).

AACTTACA: the binding signal is 9.42 upbm affinity estimate (log intensity, higher = more binding, comparable within an allelic series).

Regarding AGAGAGCG, the binding signal was 8.26 upbm affinity estimate (log intensity, higher = more binding, comparable within an allelic series).

For the sequence GGTGGCCA, the binding signal was 8.37 upbm affinity estimate (log intensity, higher = more binding, comparable within an allelic series).

Regarding CCGTCCCC, the binding signal is 8.31 upbm affinity estimate (log intensity, higher = more binding, comparable within an allelic series).

Turning to CGTGCTCC, the binding signal was 8.41 upbm affinity estimate (log intensity, higher = more binding, comparable within an allelic series).

Take CTCGGGTC: the binding signal is 8.25 upbm affinity estimate (log intensity, higher = more binding, comparable within an allelic series).

Regarding AGAGCCTC, the binding signal was 7.95 upbm affinity estimate (log intensity, higher = more binding, comparable within an allelic series).

In the case of ATGATAAA, the binding signal is 9.81 upbm affinity estimate (log intensity, higher = more binding, comparable within an allelic series).

For AGCAGCTC, the binding signal is 8.09 upbm affinity estimate (log intensity, higher = more binding, comparable within an allelic series).

For TAAATTTA, the binding signal was 11 upbm affinity estimate (log intensity, higher = more binding, comparable within an allelic series).

ATTAACCA: the binding signal is 11.3 upbm affinity estimate (log intensity, higher = more binding, comparable within an allelic series).

With CCCTCACG, the binding signal was 8.28 upbm affinity estimate (log intensity, higher = more binding, comparable within an allelic series).

With ACTTACCG, the binding signal was 9.28 upbm affinity estimate (log intensity, higher = more binding, comparable within an allelic series).

GCTCAAGC: the binding signal was 8.25 upbm affinity estimate (log intensity, higher = more binding, comparable within an allelic series).

For the sequence GTAAAATA, the binding signal is 9.6 upbm affinity estimate (log intensity, higher = more binding, comparable within an allelic series).

Take TCGGCCGA: the binding signal is 8.39 upbm affinity estimate (log intensity, higher = more binding, comparable within an allelic series).

Turning to ATTACGAA, the binding signal is 10.3 upbm affinity estimate (log intensity, higher = more binding, comparable within an allelic series).

For the sequence CCTAGAGA, the binding signal was 8.18 upbm affinity estimate (log intensity, higher = more binding, comparable within an allelic series).

Turning to ATTGGTGA, the binding signal was 9.78 upbm affinity estimate (log intensity, higher = more binding, comparable within an allelic series).

In the case of CCTAGGAC, the binding signal was 8.1 upbm affinity estimate (log intensity, higher = more binding, comparable within an allelic series).

With CCATCGGA, the binding signal was 8.29 upbm affinity estimate (log intensity, higher = more binding, comparable within an allelic series).
